Test results: PubChem BioAssay (NCI)
About 83,000 compounds went through this panel and 20% of them were active in at least one assay; those are over-represented in the sample as a whole.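 Note: values are percent growth. 100 is the growth of untreated cells, values between 100 and 0 indicate rising inhibition; between -100 and 0 indicates cell death.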 A number with no mark means an inactive call. Calls of active or inactive are those of the source. How the source made its calls: active means growth percent below 10; inactive means the rest.

Experiments:
Assay in all cases: NCI-60 one-dose screen, 48 h (100 = growth as untreated, 0 = no growth, -100 = all killed)
RPMI-8226 leukemia = settings: 10 µM unless noted
OVCAR-8 ovarian = settings: 10 µM unless noted
OVCAR-5 ovarian = settings: 10 µM unless noted
SK-OV-3 ovarian = settings: 10 µM unless noted
OVCAR-3 ovarian = settings: 10 µM unless noted
HS 578T breast = settings: 10 µM unless noted
NCI/ADR-RES ovarian = settings: 10 µM unless noted
T-47D breast = settings: 10 µM unless noted
BT-549 breast = settings: 10 µM unless noted
MDA-MB-435 melanoma = settings: 10 µM unless noted
SW-620 colon = settings: 10 µM unless noted
MCF7 breast = settings: 10 µM
HCT-116 colon = settings: 10 µM unless noted
HCC-2998 colon = settings: 10 µM unless noted
KM12 colon = settings: 10 µM unless noted
IGROV1 ovarian = settings: 10 µM unless noted
OVCAR-4 ovarian = settings: 10 µM unless noted

Row | SMILES | growth (RPMI-8226 leukemia) | growth (OVCAR-8 ovarian) | growth (OVCAR-5 ovarian) [%] | growth (SK-OV-3 ovarian) | growth (OVCAR-3 ovarian) | growth (HS 578T breast) | growth (NCI/ADR-RES ovarian) | growth (T-47D breast) | growth (BT-549 breast) | growth (MDA-MB-435 melanoma) | growth (SW-620 colon) | growth (MCF7 breast) | growth (HCT-116 colon) | growth (HCC-2998 colon) | growth (KM12 colon) | growth (IGROV1 ovarian) [%] | growth (OVCAR-4 ovarian) [%]
1 | N#C/C(=C1\SC(=O)CN1c1ccccc1)c1nc2ccccc2s1 | 83.7% | 94.9% | 103 | 99.1% | 87% | 94.3% | 89.2% | 73.6% | 103% | 102% | 93.5% | 73.8% | 89% | 97.3% | 98.4% | – | –
2 | FC(F)(F)c1cccc(CNC2CCN(CCc3ccccc3)CC2)c1 | -10.3% (active) | 79.5% | 84.6 | 81.2% | 64.7% | 88.1% | 65.2% | 86.7% | 96.4% | 43.6% | 63% | 74.9% | 31.3% | 19.5% | 70.2% | 61.9 | –
3 | CCOC(=O)c1c(Cl)c2c(n1Cc1ccccc1)-c1oncc1CCC2 | 50.6% | 84.3% | 95.3 | 95.2% | 39.5% | 69.7% | 43.5% | 80.7% | 87.6% | -12.9% (active) | 39.5% | 37.5% | 50.3% | 61.8% | 53.1% | 75.1 | –
4 | O=Cc1c(OCc2cnnn2CC(=O)Nc2ccc(Br)cc2)ccc2ccccc12 | 104% | 96.1% | 95 | – | 97.2% | 85.1% | 90.5% | – | 80.8% | 102% | 91.3% | 84.1% | – | 94.3% | 88.7% | 85.9 | 97
5 | O=C(Nc1ccc(Cl)cc1)N1CCN(c2ccc3nncn3n2)CC1 | -20.9% (active) | 30.5% | 87.2 | -3.29% (active) | -7.82% (active) | -40.7% (active) | 63.2% | -54.9% (active) | 43.4% | – | -88% (active) | -53.4% (active) | – | -33.6% (active) | -40.8% (active) | 72.3 | –
6 | O=c1c2cc(F)ccc2sc2c(NCCN3CCCC3)nc3ccccc3c12 | 33.9% | 63% | 72.1 | – | 48.8% | 56.8% | 66.4% | – | 86.7% | 23.2% | 19.1% | 30.4% | 39.1% | 30.9% | 39.5% | 61.7 | 54.2
7 | COc1cc(C=C2C(=O)N(C)C(=O)N(C)C2=O)cc(CN2CCCCC2)c1O | 104% | 105% | 96.9 | – | 105% | 96% | 105% | – | 101% | 103% | 104% | 92.5% | 100% | 103% | 103% | 104 | 103
8 | O=C(Nc1ccc(F)c(Cl)c1)Nc1ccc(Cl)c(Cl)c1 | 65.8% | 92.4% | 114 | 84.3% | 61.1% | 72.4% | 59.1% | – | 64% | -7.47% (active) | 35% | 55.1% | 50.6% | 94.6% | 51.6% | 73.6 | –
9 | c1ccc(-c2ccc(-c3nc4ccccc4[nH]3)cc2)cc1 | 51.2% | 89.4% | 106 | 89.3% | 86.2% | 94.5% | 86.7% | 86.6% | 94.2% | 82.4% | 101% | 76.3% | 74.1% | 88.3% | 84.6% | 75.1 | –
10 | C[n+]1c2ccccc2nc2ccc(NCCO)cc21 | 66.8% | 82.1% | 102 | 112% | 79.2% | 82.7% | 86.4% | – | 105% | 98.4% | 96.6% | 84.8% | 94.2% | 116% | 92% | 63.9 | –
11 | CCCCc1ccc(NS(=O)(=O)c2cc3c4c(c2)CCN4C(=O)CC3)cc1 | 21.9% | 15.9% | 52.5 | 30.8% | 32.2% | 47.8% | 7.47% (active) | 25.4% | 0.335% (active) | 29.6% | 25.3% | 16.2% | 13.4% | 19% | 21% | 11.3 | –
12 | O=C(CSc1ccc2nnc(-c3cccc(F)c3)n2n1)Nc1ccc2c(c1)OCO2 | 52.3% | 53.4% | 113 | 100% | 48.3% | 76.4% | 48.4% | 56.2% | 88.3% | 89.5% | 92.8% | 36.4% | 62.1% | 109% | 73.5% | 54.8 | –
13 | CCOc1cc(Cl)c(C(C)NC(=O)c2cccc(OC)c2)cc1OCC (stereo not drawn) | -6.93% (active) | -19.9% (active) | 30.2 | 35.4% | -82.5% (active) | 18% | 1.86% (active) | 13.5% | -27.7% (active) | -28.6% (active) | -50.9% (active) | 3.38% (active) | -57.5% (active) | -85.1% (active) | 0.624% (active) | 28.2 | –
14 | CCCC(c1nnnn1C1CCCCC1)N1CCN(C(=O)c2ccco2)CC1 (stereo not drawn) | 28.9% | 86.4% | 89.4 | 79.5% | 25.2% | 60.7% | 46.1% | 92.9% | 58.9% | -21.7% (active) | 22.4% | 45.4% | 31.7% | 76.4% | 47.5% | 69.2 | –
15 | C=C(C)CCC(C)N1CCC(N2CCC(C(=O)NCCc3ccccc3)CC2)CC1 (stereo not drawn) | 4.75% (active) | 75.6% | 92.2 | 52.9% | -15.2% (active) | 56.6% | 59.9% | 60.9% | 64.5% | -18.5% (active) | 45.2% | 9.23% (active) | 17.6% | 131% | 24.8% | 69.5 | –
16 | CCn1c(SCC(=O)Nc2cc(C(F)(F)F)ccc2Cl)nc2ccccc2c1=O | 14.2% | 60.9% | 78.3 | 76.5% | 52.4% | 43.8% | 47.3% | 50.6% | 64.3% | 18.1% | 49.1% | 28.9% | 32.2% | 11.7% | 10.3% | 34.2 | –
17 | COc1cc(/C=C2\CCC/C(=C\c3cc(CN4CCCCC4)c(O)c(OC)c3)C2=O)cc(CN2CCCCC2)c1O | 55.5% | 80.6% | 114 | – | 65.2% | 81.4% | 87.2% | – | 103% | 76.8% | 71.4% | 52.5% | 60.1% | 103% | 73.7% | 88.2 | 60.9
18 | COc1ccccc1CNC(=O)C1c2ccccc2C(=O)N(CC(C)C)C1c1cccs1 (stereo not drawn) | 2.15% (active) | 50.5% | 84.2 | 106% | 58% | 68.8% | 71.4% | 42.5% | 78.9% | 71% | 78.6% | 66.4% | 59.9% | 48.3% | 32.7% | 71.8 | –
19 | CCN(CC)c1cc(C)c2cc(NC(=O)c3cccc(OC)c3)ccc2n1 | 7.5% (active) | 74.8% | 98.3 | 104% | 74.8% | 58.3% | 80.5% | 70.8% | 80.9% | 74.2% | 64.9% | 73.1% | – | 91.3% | 88.5% | 98.4 | –
